The values that follow come from PubChem BioAssay (Tox21).

Results filed as inconclusive are left out. A number with no mark means an inactive call. Calls come from the whole dose curve; as a rule, active = well fitted inhibition curve with a large enough effect in the repeat runs; inconclusive = weak or mixed curves, or effect the other way; inactive = no such curve, though single readings can be large or run the other way.
% is set by controls: 0 for no effect and ±100 for the full control effect.

This experiment addresses Nuclear receptor ROR-gamma (Homo sapiens) (UniProt P51449). Briefly: qHTS assay to identify small molecule antagonists of the retinoid-related orphan receptor gamma (ROR-gamma) signaling pathway (AID 1159521; note: top concentration of the series differs between compounds; nearly all actives have a fitted effect of over 50% in size). The settings on record: Tet-on RORgamma CHO cells, RORE-luciferase, 16 h; series mostly up to 92.4 µM; activity change, negative = inhibition: at the top concentration. The method in brief:
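Screening format: cell-based luciferase reporter in CHO cells with doxycycline-inducible RORγ. Compound pre-exposure lasts 2 h, doxycycline is 1 uM final, induction runs 16 h at 37 C, and ONE-Glo luminescence is read.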
For orientation: Quantitative high-throughput screening tests each substance at several concentrations.
For the compound `NNc1nnc(NN)c2ccccc12`, the “activity change, negative = inhibition” value was 98.8% [at 42.5 µM]. `C=CCCCCCCCCCCCC`: the “activity change, negative = inhibition” value was 9.05%. Turning to `O=C(O)c1ccc(Cl)cc1Cl`, the “activity change, negative = inhibition” value is 4.67%.

On to `O=C1CC(c2ccc(Cl)cc2)CC(=O)N1`, for which the “activity change, negative = inhibition” value is -7.31% [at 42.5 µM].

In the case of `Cc1nc2n(c(=O)c1CCN1CCC(c3noc4cc(F)ccc34)CC1)CCC[C@H]2O`, the activity change, negative = inhibition is 29.3% [at 19 µM]. In the case of `CN(C)C(=O)CNC(=O)Cc1ccccc1` it was 23.1% [at 42.5 µM]. On to `C=C(C)C(=O)OCC(C)(C)COC(=O)C(=C)C`, for which the “activity change, negative = inhibition” value is 9.08%.

Take `O=C(O)c1cc(Cl)cc([N+](=O)[O-])c1Cl`: the “activity change, negative = inhibition” value is -28.7%. In the case of `O=S(=O)(O)c1ccc2cc(O)c(S(=O)(=O)O)cc2c1` it was 2.61%; in that of `On1nnc2ccccc21`, -7.35%.

With `CN=C(NC#N)Nc1ccc(C2=NNC(=O)CC2C)cc1` (configuration not stated), the “activity change, negative = inhibition” value was 13.7% [at 42.5 µM]. The result for `CC(=O)Nc1cccc(C)c1` reads 19.4%; that for `CCc1ccc(C=O)cc1`, 2.02%; that for `CC/C=C\CC1=C(C)CCC1=O`, 12.3%. For the compound `OC[C@H](Cc1cccc(O)c1)[C@H](CO)Cc1cccc(O)c1`, the “activity change, negative = inhibition” value is -2.64%. Regarding `COc1ccc(Br)c(C)c1`, the “activity change, negative = inhibition” value was -0.895%.

With `Cc1ccc(C=O)cc1C`, the “activity change, negative = inhibition” value was 0.989%.

As for `CCCC/C=C\CCCCCCCCCC=O`, the “activity change, negative = inhibition” value was 8.42%. The result for `COc1cc2c(cc1OC)[C@@H]1CC(=O)[C@@H](CC(C)C)CN1CC2` reads 10.8% [at 42.5 µM]; that for `c1ccc2nccnc2c1`, 17.3%; that for `Cc1ccc2ccc(Cl)cc2n1`, -6.35% [at 42.5 µM]. Take `CC(=O)OC(C)OC(=O)C(C)c1ccc(-c2ccccc2)c(F)c1` (configuration not stated): the “activity change, negative = inhibition” value was 8.23% [at 42.5 µM]. The result for `CC(C)(C)c1nnc(NS(=O)(=O)c2ccc(N)cc2)s1` reads 7.55% [at 42.5 µM]. The result for `CCn1ccc(NS(=O)(=O)c2ccc(N)cc2)nc1=O` reads 0.178% [at 42.5 µM]; that for `COc1ccc2c(c1)C(=O)N(CCc1ccc(S(=O)(=O)NC(=O)NC3CCCCC3)cc1)C(=O)C2(C)C`, -11.2% [at 42.5 µM]; that for `Cc1ccc2c(c1)OCC(=O)CO2`, 7.97%.

On to `Cc1ccc(S(=O)(=O)O)c(C)c1`, for which the “activity change, negative = inhibition” value was -1.86%. The result for `Cc1cc2cc3c(C)cc(=O)oc3c(C)c2o1` reads 55.1% [at 42.5 µM]. For `COc1nccnc1NS(=O)(=O)c1ccc(N)cc1`, the “activity change, negative = inhibition” value was 6.53% [at 42.5 µM]. Take `C=C(C)C1CCC(C)(O)CC1` (configuration not stated): the “activity change, negative = inhibition” value was 13.8%. For the compound `CC(C)N(c1ccccc1)C(C)C`, the “activity change, negative = inhibition” value was 2.25%. `CC(C)c1ccc2cc(C(C)C)ccc2c1`: the “activity change, negative = inhibition” value is 13.1%.

For `C=C(C)C(=O)OCCOP(=O)(O)OCCOC(=O)C(=C)C`, the “activity change, negative = inhibition” value is 5.54%. The result for `Cc1cc(Cl)c(C)cc1Cl` reads 15.3%; that for `O=C(O)Cc1cn(-c2ccccc2)nc1-c1ccc(Cl)cc1`, -25.7% [at 42.5 µM]. In the case of `COC(=O)CCc1ccc(OCC(O)CNC(C)C)cc1` (configuration not stated) it was -11.4% [at 42.5 µM]. In the case of `COc1ccc(-c2cc(=O)c3c(O)cc(O[C@@H]4O[C@H](CO[C@@H]5O[C@@H](C)[C@H](O)[C@@H](O)[C@H]5O)[C@@H](O)[C@H](O)[C@H]4O)cc3o2)cc1O` it was 24.4% [at 42.5 µM].
